This is an account of results in PubChem BioAssay AID1259313 (Sanford-Burnham Center for Chemical Genomics, 2017).

Molecules are shown by their SMILES. Screen size: about 340,000 compounds; about 8,500 (2.5%) were called active.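 Rule for the calls: active = melting temperature shift of at least 10% of the positive control shift, at one fixed dose; inactive = the rest.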 The entries come from a sample that favours actives as a whole.

The assay relates to Glutamate receptor ionotropic, NMDA 3A (GRIN3A) ligand-binding domain. In words: NR3A LBD thermal stabilization by compounds – biophysical, differential scanning fluorimetry, uHTS, primary screen (AID 1259313). The note with it: at 25 µM, hits give high values, 0% = protein alone, 100% = glycine-bound protein. For orientation: DSF heats the sample and reads unfolding from a dye or from intrinsic fluorescence.
With `O=C(CCl)Nc1ccc(Sc2ccc(NC(=O)CCl)cc2)cc1`, the Tm shift relative to glycine control is -12.3% (inactive). As to `COc1ccc(CN2CCN(Cc3cn(C)nc3-c3ccccc3)CC2CCO)c(C)c1C` (stereo not drawn), the Tm shift relative to glycine control is -3.71% (inactive). For the compound `CC(=O)c1ccc(NC(=O)Nc2ccc([N+](=O)[O-])cc2C)cc1`, the Tm shift relative to glycine control is 7.59% (inactive). As to `Cn1nc(C(F)(F)F)c(C(=O)Nc2cccc(C(F)(F)F)c2)c1SCc1ccc(Cl)cc1`, the Tm shift relative to glycine control was 6.13% (inactive).

For the compound `CCCN1Cc2cccc(C(=O)Nc3ccc(S(=O)(=O)N4CCCCCC4)cc3)c2C1=O`, the Tm shift relative to glycine control was -5.76% (inactive). For the compound `NC(=O)COc1ccc(C23CC4CC(CC(C4)C2)C3)cc1`, the Tm shift relative to glycine control is 1.05% (inactive). The value for `CCOC(=O)C(=Cc1ccccc1OC)C(=O)OCC` was 0.09% (inactive). The value for `O=C(O)CCCC(=O)Nc1ccccc1-n1ccnc1` was -2.48% (inactive); that for `CCOc1c(Cl)cc(/C=N/O)cc1OC` was 10.8% (active). The value for `CCCN(C(=O)c1nc2nccc(C)n2n1)c1c(N)n(Cc2ccccc2)c(=O)[nH]c1=O` was -5.77% (inactive); that for `O=[N+]([O-])c1cccc(C=NN=Cc2ccccc2O)c1` was -1.4% (inactive).

Take `Oc1ccc(Br)cc1/C=N/Nc1ccccn1`: the Tm shift relative to glycine control is -22% (inactive). Next, `O=C(N/N=C/c1ccc(OC(=O)c2ccccc2Cl)cc1)c1ccc(O)cc1`: 24.6% (active); `CCc1ccc2nc3sc(C(=O)Nc4nnc(CC)s4)c(N)c3cc2c1`: 2.24% (inactive). The value for `Cc1ccc(N(C(=O)C(F)(F)F)C(C(=O)NC2CCCCC2)c2ccncc2)cc1C` (stereo not drawn) was -1.17% (inactive); that for `O=C(CSc1ccc(-c2ccccn2)nn1)Nc1ccccc1` was -2.4% (inactive). The value for `CCOC(=O)c1nc(N)sc1C(=O)OCC` was 17.7% (active); that for `O=C(Cc1c[nH]c2ccccc12)N/N=C/c1cccc(F)c1` was -4.78% (inactive); that for `O=C(NCCOc1ccccc1Cl)C(=O)Nc1ccccc1` was -4.63% (inactive). For the compound `Cc1nn(Cc2ccccc2)c2c1C(c1ccccc1)C(C#N)=C(N)O2` (stereo not drawn), the Tm shift relative to glycine control was 2.39% (inactive). Next, `O=C(Nc1ccc2c(c1)OCO2)c1sc2cc(Cl)ccc2c1Cl`: 2.38% (inactive); `C=CCC1(C#N)C(=S)NC(C)=C(C(=O)OCC)C1c1ccccc1` (stereo not drawn): -1.45% (inactive); `O=C(Nc1ccc(Cl)cn1)c1ccc2c(c1)OCCO2`: -0.17% (inactive). Regarding `COc1ccccc1NC(=O)COC(=O)COc1ccccc1F`, the Tm shift relative to glycine control is 0.17% (inactive).

`COc1ccccc1CNC(=O)c1cc(=O)c2ccccc2o1`: the Tm shift relative to glycine control was -2.39% (inactive).

For `N#C/C(=C(/O)Cc1cccc2ccccc12)c1nc2ccccc2s1`, the Tm shift relative to glycine control was 19.3% (active). For `O=C1c2ccccc2C(O)N1Cc1ccccc1` (stereo not drawn), the Tm shift relative to glycine control is 0.38% (inactive). Next, `CC(C)S(=O)(=O)c1csc(NC(=O)Nc2ccc(Cl)cc2)c1Cl`: 24.3% (active); `CCOC(=O)CCP(=O)(O)C(O)(c1ccccc1)c1ccccc1`: -1.33% (inactive); `COc1cc(NC(=O)CCNC(=O)Cn2ccc3ccccc3c2=O)cc(OC)c1OC`: 1.09% (inactive). Take `Cc1ccc(SCc2c(C(=O)N/N=C/C3CC=CCC3)nnn2-c2nonc2N)cc1` (stereo not drawn): the Tm shift relative to glycine control is 85.4% (active).

For the compound `CCOc1ccc(N2C(=O)CC(N(CCc3ccc(OC)c(OC)c3)C(=S)Nc3ccccc3)C2=O)cc1` (stereo not drawn), the Tm shift relative to glycine control is 14.8% (active). As to `Cc1cc(Cl)c(S(=O)(=O)N(C)C)cc1OCC(N)=O`, the Tm shift relative to glycine control was 10.2% (active). The value for `COc1cc2ccccc2cc1C(=O)Nc1ccc(NC(=O)c2cccs2)cc1` was 28.6% (active); that for `CN(C)N=Nc1ccc2nc[nH]c2c1` was -1.21% (inactive). The value for `O=C(CSc1c2c(nc3ccc(Cl)cc13)CCCC2)NCc1ccco1` was 0.25% (inactive); that for `CCOC(=O)N1CCN(C(=O)COc2ccc(Br)cc2)CC1` was 10.1% (active); that for `NC(=O)Nc1ccccc1C(=O)NCCc1ccccc1` was -3.04% (inactive). Next, `C=CCn1c(SCc2ccc(C(=O)NCCO)cc2)nc2ccccc2c1=O`: -2.22% (inactive); `Cn1cccc1/C=C1\SC(=S)N(NC(=O)c2ccc(Cl)cc2)C1=O`: 8.58% (inactive); `O=C(Nc1ccccc1)Oc1cccc2cccnc12`: -3.82% (inactive). As for `CCN1C(=O)[C@H]2[C@@H](c3ccc(SC4CCCCC4)c(OC)c3)N[C@@](Cc3ccccc3)(C(=O)OC)[C@H]2C1=O`, the Tm shift relative to glycine control was 15.5% (active).

As for `CCC1CCCCN1CCNS(=O)(=O)c1ccc2c(c1)CCN2C(C)=O` (stereo not drawn), the Tm shift relative to glycine control was -1.49% (inactive).

With `CN(Cc1ccccc1)C(=O)CCNC(=O)Cn1cnc2ccccc2c1=O`, the Tm shift relative to glycine control is 1.47% (inactive). Turning to `Cc1ccc(OCC(=O)N2CCN(C(=O)c3cccnc3)CC2)cc1`, the Tm shift relative to glycine control was -1.15% (inactive). The value for `CSc1nc2ccc(NC(=O)c3c(F)cccc3F)cc2s1` was 3.67% (inactive); that for `Cc1ccc2nc(C)c3c(c2c1)N(c1ccccc1)CC3` was -1.71% (inactive). On to `COc1cccc(NC(=O)COC(=O)/C=C/c2ccco2)c1`, for which the Tm shift relative to glycine control was -0.92% (inactive). With `O=C(Nc1cccc(S(=O)(=O)NC2=NCCC2)c1)c1ccc(F)cc1F`, the Tm shift relative to glycine control is 0.09% (inactive). The value for `CCOC(=O)C1CCN(Cc2nnc(-c3cccc(Br)c3)o2)CC1` was 222% (active); that for `CC(=O)c1cccc(NC(=O)C2CCCN2S(=O)(=O)c2cccc3nsnc23)c1` (stereo not drawn) was 1.52% (inactive); that for `COc1ccc(/C=C2/C(=O)N(c3ccccc3)N=C2C)c(OC)c1` was -4.6% (inactive). With `CCC12CN3CC(CC)(CN(C1)C31C(=O)N(C)c3ccc(C)cc31)C2=O` (stereo not drawn), the Tm shift relative to glycine control was 0% (inactive).

Regarding `Cc1cc(=O)oc2c(C)c(OCC(=O)NCCc3ccc(S(N)(=O)=O)cc3)ccc12`, the Tm shift relative to glycine control was -1.05% (inactive). The value for `Clc1ccc(Nc2nc(-c3cccs3)cs2)nc1` was 23% (active); that for `C/C(CC(O)(/C=N/O)c1ccccc1)=N\O` (stereo not drawn) was 1.21% (inactive); that for `Cc1sc2ncnc(N3CCC(C(=O)Nc4nc5ccc(Cl)cc5s4)CC3)c2c1C` was 7.43% (inactive).

Regarding `O=C(Nc1ccccc1C(=O)N1CCOCC1)C1CCC(=O)N1C1CCCC1` (stereo not drawn), the Tm shift relative to glycine control was -0.29% (inactive).

With `CCc1ccc(NC(=O)Cn2nnc(C(=O)NCc3ccc(OC)cc3)c2N)cc1`, the Tm shift relative to glycine control is 24.6% (active). Next, `Cn1nnnc1SCC(=O)N1CCN(Cc2ccccc2)CC1`: 0.27% (inactive); `COCC(=O)Nc1nnc(COc2ccccc2)s1`: 2.29% (inactive). Consider `COc1cccc(/C=C/C(=O)Nc2ccc3c(c2)OCCO3)c1`, for which the Tm shift relative to glycine control is 2.64% (inactive). With `COc1ccc(C(=O)COC(=O)COc2ccc(C)c(C)c2)cc1`, the Tm shift relative to glycine control was 12% (active). Next, `COC(=O)c1ccc(/C=N/OCC(=O)Nc2cc(F)ccc2F)cc1`: 1.06% (inactive); `COCc1c(C(=O)N/N=C/C2CC=CCC2)nnn1-c1nonc1N` (stereo not drawn): -1.57% (inactive); `COc1ccc(NC(=O)CCCC2CCCCC2)c(OC)c1`: 2.43% (inactive). As for `CC(C)OCCCNC(=O)C1CC(=O)N(C2CCCCCCC2)C1` (stereo not drawn), the Tm shift relative to glycine control was 2.24% (inactive). As to `COCCNC(=O)Cn1cc(C(=O)c2cccs2)c2ccccc21`, the Tm shift relative to glycine control was 4.81% (inactive). The value for `CN(C)c1ccc(/C=C/C(=O)c2ccc(O)cc2)cc1[N+](=O)[O-]` was 5.36% (inactive). The value for `Cc1ccccc1NC(=O)c1ccc(COc2ccc3c(C)cc(=O)oc3c2)cc1` was 12% (active); that for `Cc1cccc(OCCC(=O)OCc2csc(CC(=O)Nc3ccccc3C)n2)c1` was -1.22% (inactive). As for `CCc1cc(-c2nnc(SCC(=O)NC3CC3)n2C)cs1`, the Tm shift relative to glycine control was -0.41% (inactive). Next, `O=C(Nc1cccc(S(=O)(=O)N2CCCC2)c1)c1cncc(Br)c1`: -1.22% (inactive); `O=C(COc1ccccc1F)Nc1nc(-c2ccccn2)cs1`: -41.9% (inactive); `Cc1ccccc1NC(=S)NNC(=O)c1cccc(Br)c1`: -6.22% (inactive). `CCc1ccc(Nc2n[n+](-c3ccccc3)c(-c3cccc(Cl)c3Cl)s2)cc1`: the Tm shift relative to glycine control was 16% (active).

Take `O=C(COC(=O)c1ccco1)Nc1ccc(Cl)cn1`: the Tm shift relative to glycine control is -4.19% (inactive). `Cn1cc(/C=C/C(=O)N2CCCC(C(=O)c3ccc(C(F)(F)F)cc3)C2)cn1` (stereo not drawn): the Tm shift relative to glycine control is 1.32% (inactive). Next, `O=C1CCCC(O)=C1N=Nc1ccc2ncsc2c1`: -0.17% (inactive); `COc1cc(CNC2CCCCC2)c(Br)cc1OC1CCCC1`: -0.72% (inactive). As for `Cc1ccc(NC(=O)Nc2ccc3oc(C)nc3c2)cc1`, the Tm shift relative to glycine control is -7.01% (inactive).

On to `CC(C)C(C(=O)NCc1ccco1)N(CC1CCCO1)C(=O)CNS(=O)(=O)c1ccc(F)cc1` (stereo not drawn), for which the Tm shift relative to glycine control is 0.85% (inactive). The value for `O=C(Nc1nnc(CCN2CCCCC2)s1)c1cccc(Cl)c1` was -1.3% (inactive). Next, `C[C@@H](C(=O)N1CCNCC1)n1cc(CCC(=O)O)nn1`: 1.39% (inactive). Turning to `NCC(=O)c1cccc2ccc[n+]([O-])c12`, the Tm shift relative to glycine control was 7.2% (inactive). Next, `CC(C(=O)NC1CCCC1)N1CCN(S(=O)(=O)c2ccccc2Cl)CC1` (stereo not drawn): 16.8% (active); `CN1C(=O)C(CC(N)=O)N(NC(=O)c2ccc(Cl)cc2)C1=S` (stereo not drawn): -3.25% (inactive). Next, `Cc1ccc(S(=O)(=O)N(C)CC(=O)NCCc2c[nH]c3ccccc23)cc1`: 1.04% (inactive). Next, `O=C(c1ccncc1)N1CCN(S(=O)(=O)c2cccc([N+](=O)[O-])c2)CC1`: 2.5% (inactive); `Cc1cccc(NC(=S)N2CCC(C(=O)c3ccc(F)cc3)CC2)c1`: -1.17% (inactive).

Regarding `CCOC(=O)c1ccc(NC(=O)c2cccnc2)cc1`, the Tm shift relative to glycine control was 0.68% (inactive). Next, `CCN([C@H](CO)C(C)C)S(=O)(=O)c1ccccc1Br`: -1.23% (inactive); `O=C1C(=O)N(CCCN2CCOCC2)C(c2ccc([N+](=O)[O-])cc2)/C1=C(\O)c1ccc2c(c1)OCCO2` (stereo not drawn): 0% (inactive).
